This is part of a sample that, as a whole, favours compounds with a hit. Of some 79,000 tested, about 15% had one in any assay. Values without a mark were called inactive. Calls of active or inactive are those of the source. Rule as the data show it: active = growth inhibition above about 70%; inactive = the rest.

Among the data in PubChem BioAssay (NCI) are growth inhibition values, retold here.

One assay in a line: NCI Yeast Anticancer Drug Screen. Data for the rad50 strain (AID 155).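 Also: 0% = growth of vehicle-only cultures of the same strain.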 To be noted: S. cerevisiae rad50 strain growth inhibition; at 1.2 µM; hits give high values. In outline:
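A DNA repair-deficient yeast mutant serves as the test organism; compound-induced growth inhibition is calculated against vehicle-treated cells.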
Regarding `CNC(=O)OCc1c(COC(=O)NC)c(C)n(-c2ccc(Cl)c(Cl)c2)c1C`, the growth inhibition is -37%.

Take `COc1ccc2nc(N/N=C/c3sccc3C)cc(C)c2c1`: the growth inhibition is -22%.

For the compound `O=C(O)/C=C\C(=O)NNc1ccc(Br)cc1`, the growth inhibition was 8%.

For the compound `S=c1[nH]nc(Cc2ccccc2)c(=S)[nH]1`, the growth inhibition is -17%.

As for `COc1ccc2nc3cccc([N+](=O)[O-])c3c(NCCCO)c2c1`, the growth inhibition is 87% (active).

For `CCN(CC)CCSc1c2ccccc2nc2cc(NCC(=O)Nc3ccccc3-c3ccccc3NC(=O)CNc3ccc4c(SCCN(CC)CC)c5ccccc5nc4c3)ccc12`, the growth inhibition is 13%.

Regarding `Cc1ccc(N(C=O)c2c([N+](=O)[O-])cc([N+](=O)[O-])c3c2=[N+]([O-])CN=3)cc1`, the growth inhibition is 9%.

In the case of `COc1ccc(C(=O)OCCc2ccccc2)cc1`, the growth inhibition was 6%.

As to `COc1ccc(C(=O)NCCN(C)C)c2nc3ccccc3cc12`, the growth inhibition was 45%.

On to `NCC(O)CSCc1ccc(Cl)cc1` (stereo unspecified), for which the growth inhibition was -2%.

On to `CN(C)/N=N/c1nc[nH]c1C(N)=O`, for which the growth inhibition was -2%.

For `O=c1[nH]c(=O)n(CCCO)cc1F`, the growth inhibition was -21%.

Turning to `COc1ccc(/C(=N/O)c2ccccc2C2=Nc3ccccc3C(NCc3ccccc3)O2)cc1C` (stereo unspecified), the growth inhibition is 1%.

In the case of `CCCC(=O)OC(OC(=O)CCC)c1ccc([N+](=O)[O-])o1`, the growth inhibition was -2%.

As for `O=C(/C(=C/c1ccccc1)CBr)c1ccccc1`, the growth inhibition is 4%.

Take `O=C(Cc1ccccc1F)NC1=C(Cl)C(=O)c2ccccc2C1=O`: the growth inhibition was 20%.

Regarding `Cc1cccc(N2CCN(C(=O)/C(=C/c3ccccc3)NC(=O)c3ccccc3)CC2)c1`, the growth inhibition was -4%.

For the compound `c1cc(Nc2ccc3c(c2)OCO3)c2cc(C3CCCCC3)ccc2n1`, the growth inhibition is 19%.

With `Cc1ccc2nc(N/N=C/c3ccc(C)s3)cc(C)c2c1`, the growth inhibition is -2%.

On to `COc1cc(NCCCCCNC(C)C)c2ncccc2c1Cl`, for which the growth inhibition was -1%.

With `COc1ccc2cc(CN3CCC(C4CCN(Cc5ccc6cc(OC)ccc6c5)CC4)CC3)ccc2c1`, the growth inhibition is -2%.

In the case of `CC(=O)O/N=C/c1c2ccccc2cc2ccccc12`, the growth inhibition was 0%.

As for `CC[C@@]1(OC(=O)CN(C)C)C(=O)OCc2c1cc1n(c2=O)Cc2cc3ccccc3nc2-1`, the growth inhibition was 81% (active).

With `CC1(C)CC(=O)C(C(CC(c2ccccc2)c2cc3c(cc2O)OCO3)C2=C(O)CC(C)(C)CC2=O)=C(O)C1` (stereo unspecified), the growth inhibition was -2%.

As for `CCCCCCC(CCl)c1sc(-c2csc(CCNC(=O)OC(C)(C)C)n2)nc1C(=O)OC` (stereo unspecified), the growth inhibition was -1%.

On to `CCOC(=O)C1=C(C)NC(C)=C(C(=O)OCC)C1c1cccc([N+](=O)[O-])c1`, for which the growth inhibition is -39%.

In the case of `Cc1ccc2c(/C=C/c3ccc(N(C)C)cc3)ccnc2c1C`, the growth inhibition was -15%.

Regarding `O=C1C(Br)=CC(Br)(Br)C=C1Br`, the growth inhibition was 0%.

Staying with this assay, now noted: S. cerevisiae rad50 strain growth inhibition; at 3.7 µM; hits give high values.
Regarding `CNC(=O)OCc1c(COC(=O)NC)c(C)n(-c2ccc(Cl)c(Cl)c2)c1C`, the growth inhibition is -34%.

Regarding `COc1ccc2nc(N/N=C/c3sccc3C)cc(C)c2c1`, the growth inhibition is -27%.

For `O=C(O)/C=C\C(=O)NNc1ccc(Br)cc1`, the growth inhibition was 53%.

Take `S=c1[nH]nc(Cc2ccccc2)c(=S)[nH]1`: the growth inhibition is -6%.

`COc1ccc2nc3cccc([N+](=O)[O-])c3c(NCCCO)c2c1`: the growth inhibition was 93% (active).

As to `CCN(CC)CCSc1c2ccccc2nc2cc(NCC(=O)Nc3ccccc3-c3ccccc3NC(=O)CNc3ccc4c(SCCN(CC)CC)c5ccccc5nc4c3)ccc12`, the growth inhibition is 15%.

As to `Cc1ccc(N(C=O)c2c([N+](=O)[O-])cc([N+](=O)[O-])c3c2=[N+]([O-])CN=3)cc1`, the growth inhibition is 18%.

As for `COc1ccc(C(=O)OCCc2ccccc2)cc1`, the growth inhibition was 3%.

Take `COc1ccc(C(=O)NCCN(C)C)c2nc3ccccc3cc12`: the growth inhibition is 77% (active).

For the compound `NCC(O)CSCc1ccc(Cl)cc1` (stereo unspecified), the growth inhibition is 2%.

`CN(C)/N=N/c1nc[nH]c1C(N)=O`: the growth inhibition is 0%.

`O=c1[nH]c(=O)n(CCCO)cc1F`: the growth inhibition is -11%.

Take `COc1ccc(/C(=N/O)c2ccccc2C2=Nc3ccccc3C(NCc3ccccc3)O2)cc1C` (stereo unspecified): the growth inhibition is 3%.

For `CCCC(=O)OC(OC(=O)CCC)c1ccc([N+](=O)[O-])o1`, the growth inhibition was -1%.

Regarding `O=C(/C(=C/c1ccccc1)CBr)c1ccccc1`, the growth inhibition was 15%.

With `O=C(Cc1ccccc1F)NC1=C(Cl)C(=O)c2ccccc2C1=O`, the growth inhibition was 26%.

Consider `Cc1cccc(N2CCN(C(=O)/C(=C/c3ccccc3)NC(=O)c3ccccc3)CC2)c1`, for which the growth inhibition was -48%.

For the compound `c1cc(Nc2ccc3c(c2)OCO3)c2cc(C3CCCCC3)ccc2n1`, the growth inhibition is -14%.

With `Cc1ccc2nc(N/N=C/c3ccc(C)s3)cc(C)c2c1`, the growth inhibition is -22%.

Take `COc1cc(NCCCCCNC(C)C)c2ncccc2c1Cl`: the growth inhibition is 2%.

For `COc1ccc2cc(CN3CCC(C4CCN(Cc5ccc6cc(OC)ccc6c5)CC4)CC3)ccc2c1`, the growth inhibition is 5%.

With `CC(=O)O/N=C/c1c2ccccc2cc2ccccc12`, the growth inhibition was 1%.

As to `CC[C@@]1(OC(=O)CN(C)C)C(=O)OCc2c1cc1n(c2=O)Cc2cc3ccccc3nc2-1`, the growth inhibition is 95% (active).

In the case of `CC1(C)CC(=O)C(C(CC(c2ccccc2)c2cc3c(cc2O)OCO3)C2=C(O)CC(C)(C)CC2=O)=C(O)C1` (stereo unspecified), the growth inhibition was 1%.

Turning to `CCCCCCC(CCl)c1sc(-c2csc(CCNC(=O)OC(C)(C)C)n2)nc1C(=O)OC` (stereo unspecified), the growth inhibition was 1%.

Regarding `CCOC(=O)C1=C(C)NC(C)=C(C(=O)OCC)C1c1cccc([N+](=O)[O-])c1`, the growth inhibition was 0%.

With `Cc1ccc2c(/C=C/c3ccc(N(C)C)cc3)ccnc2c1C`, the growth inhibition is -41%.

On to `O=C1C(Br)=CC(Br)(Br)C=C1Br`, for which the growth inhibition is -3%.
